# NPR2 activator: GC-B (human) receptor activation; P20594; HEK293-GC-B cells, CNP EC30, cGMP TR-FRET; 0% at EC30 CNP, 100% saturating CNP; activation, % at 10 µM; 0.11% of 370,000 active; AID 1920062;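 active means activation at 10 µM reaching about 35% in either raw or pattern-adjusted values, limit read from the data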
# NPR1 activator: GC-A (human) enzyme activation; P16066; HEK293 GC-A cells, cGMP TR-FRET, EC30 ANP; 0% at EC30 ANP, 100% saturating ANP; activation, % at 10 µM; 0.14% of 370,000 active; in the data active means activation above about 40%
# ALR H2O2 inh: inhibitors of human sulfhydryl oxidase ALR. P55789. purified ALR, DTT oxidation, H2O2 HRP-luminol luminescence. inhibition, % (concentration not given with the values). 3.8% of 290,000 active;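 active means mean replicate inhibition above about 79%, with every replicate also reaching it, limit read from the data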
# HDAC3 inhib: inhibitors of human histone deacetylase 3 | O15379 | recombinant HDAC3, fluorogenic peptide/trypsin coupled, fluorescence | inhibition, % at 8.3 µM | 0.15% of 320,000 active; in the data active means inhibition above about 26%, passing the limit was not always enough
# Target sequence (O15379 whole entry, looked up): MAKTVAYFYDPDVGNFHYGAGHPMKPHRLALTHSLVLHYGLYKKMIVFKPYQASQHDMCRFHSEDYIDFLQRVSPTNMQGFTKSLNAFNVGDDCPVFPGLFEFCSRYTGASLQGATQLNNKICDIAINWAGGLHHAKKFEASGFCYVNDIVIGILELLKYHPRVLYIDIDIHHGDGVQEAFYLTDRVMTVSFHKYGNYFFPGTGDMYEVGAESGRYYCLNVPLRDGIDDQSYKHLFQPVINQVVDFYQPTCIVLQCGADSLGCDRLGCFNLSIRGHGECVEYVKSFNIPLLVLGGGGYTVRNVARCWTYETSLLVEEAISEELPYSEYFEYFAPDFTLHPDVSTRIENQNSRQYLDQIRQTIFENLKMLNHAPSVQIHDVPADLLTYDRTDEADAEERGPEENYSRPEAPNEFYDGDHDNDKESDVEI
# An asterisk follows results filed as active; x = not tested or not shown. This excerpt belongs to a sample that is enriched for hits.
SMILES,NPR2 activator,NPR1 activator,ALR H2O2 inh,HDAC3 inhib
COc1ccc(C(=O)O/N=C(/C(N)=O)P(=O)(OC(C)C)OC(C)C)cc1,3.7,9.8,25.1,7.1
Cc1nc(C)c(C(=O)NN=Cc2ccc(N(CCCl)CCCl)cc2)s1,-1.6,4.3,x,x
Cc1ccc(-n2c(O)c(/C=N/Nc3ccccc3)c(=O)[nH]c2=O)cc1C,0.9,-1.9,99.0*,-0.9
COC(=O)C1=C(c2ccc(OC(F)(F)F)cc2)C[C@@H]2CC[C@H]1N2C(=O)NCCOc1ccccc1,-4.8,-10.0,2.0,19.2
CN1C(=O)N(C)C(=O)C2(Cc3c(ccc4ccccc34)N(C)C2)C1=O,-0.8,-6.7,98.8*,3.4
O=c1[nH]c(=O)n(Cc2ccco2)c(O)c1/C=N/N1CCCCCC1,-1.3,4.9,-2.0,0.0
COC(=O)c1c(N)n(Cc2ccc(OC)cc2)c2nc3ccccc3nc12,43.0*,47.9*,-16.2,-5.3
Nc1ccc(Cc2ccc(N)cc2)cc1,7.5,0.5,x,x
CC1c2ccccc2-n2nncc2CN1C (stereo not drawn),0.4,-2.2,x,x
O=c1[nH]c2ccccc2n1C1CCN(C(c2cc3ccccc3o2)c2nnnn2-c2ccc3c(c2)OCCO3)CC1 (stereo not drawn),3.0,-0.1,x,x
Cc1ccc(-n2c(O)c(C=Nc3ccc(Br)cn3)c(=O)[nH]c2=O)cc1,3.7,-1.8,-1.6,x
COc1ccc(NC(c2ccccc2)P(=O)(Oc2ccccc2)Oc2ccccc2)cc1 (stereo not drawn),4.9,-1.1,-14.1,0.1
COC(=O)C1=C(c2ccc(OCc3ccccc3)cc2)C[C@@H]2CC[C@H]1N2C(=O)NCc1cccc(OC)c1,2.8,-4.4,-0.7,7.7
Cc1ccccc1N1C(=O)NC(=O)/C(=C\c2cnn(-c3ccccc3)c2)C1=O,9.8,44.9*,x,-3.7
CCN(CC)c1ccc(CNCCc2ccccc2F)cc1,-0.1,-4.8,98.7*,4.6
CCn1c(C)c(C(=O)Nc2ccc(OC)cc2)c2cc(OC)ccc21,1.0,3.7,-4.1,6.2
CN1CCN(c2ccccc2N)CC1,5.5,-4.1,-13.3,1.2
C=C1C(=O)O[C@@H]2C[C@@H](C)[C@@H]3C4OC4C(=O)[C@@]3(C)[C@@H](O)[C@H]12 (stereo partly drawn),5.7,4.8,97.6*,3.0
COC(=O)c1c(C)n(Cc2ccco2)c2ccc(O)cc12,-7.7,46.8*,-28.7,-5.6
COc1cc(/C=C/c2nc3ccccc3c(=O)n2-c2ccc(O)cc2)ccc1O,35.4*,12.6,22.0,1.5
Clc1ccccc1CNC1CN2CCC1CC2 (stereo not drawn),-4.8,-2.3,13.4,1.2
CC(=O)OC1CC[C@@]2(C)C(=CC(=O)C3C4CCC(OC(C)=O)[C@@]4(C)CCC32)C1 (stereo partly drawn),1.5,-3.1,-4.0,6.1
O=C(NCCN1CCC2(CC1)C(=O)NCN2c1ccccc1)c1ccc(F)cc1,-4.9,-4.1,x,x
C=CCN1CC[C@]23c4c5ccc(O)c4OC2C(O)C=CC3[C@H]1C5 (stereo partly drawn),1.0,4.7,x,x
O=C1C(=O)N(c2ccccc2)P(=O)(N(CCCl)CCCl)N1c1ccccc1,0.3,0.7,x,x
SMILES,NPR2 activator,NPR1 activator,ALR H2O2 inh,HDAC3 inhib
CC(=O)c1ccc2c(c1)C1C(Cl)C(Sc3ccccc3[N+](=O)[O-])CC1C(c1ccccc1[N+](=O)[O-])N2 (stereo not drawn),74.8*,-0.5,-21.8,-6.7
COc1cccc(-n2nc(C(=O)N3CCC4(CC3)OCCO4)c3ccccc3c2=O)c1,0.7,4.6,93.7*,1.0
c1ccc(CCN2CCCCC2)nc1,1.9,4.8,x,x
CCCCCCCCc1ccc(O)cc1,5.4,1.9,7.1,8.7
CCCCOC1OCN(C2CCCCC2)CC1(C)C (stereo not drawn),2.2,-1.8,x,x
Cc1cccc(-n2c(O)c(/C=N/NC(=O)c3ccncc3)c(=O)[nH]c2=O)c1,2.1,1.6,-1.1,6.8
CC(=O)C1=C(C)OC2=C(C(=O)CCC2)[C@@]12C(=O)N(C)c1ccccc12,-0.1,8.0,x,x
Cc1ccc2c(c1)=C/C(=C\c1c(O)[nH]c(=S)[nH]c1=O)C(=O)N=2,x,x,97.0*,-3.3
N#CC1=C(N)Oc2c(c(=O)sc3ccccc23)C1c1ccncc1 (stereo not drawn),21.4,16.6,95.4*,-2.6
COP(=O)(OC)C(Nc1ccccc1)c1ccccc1 (stereo not drawn),-9.9,-4.7,95.8*,1.9
CCOC(=O)c1c(N)n(Cc2ccc(OC)cc2)c2nc3ccccc3nc12,44.1*,46.0*,x,x
CN1CCN(c2c(N)c(=O)oc3ccccc23)CC1,-12.3,-13.8,98.7*,5.5
CC(=O)c1c(C)n(Cc2ccccc2Cl)c2ccc(O)cc12,9.9,83.3*,-1.1,8.0
C=CCN1C(=O)/C(=C/c2ccc3c(c2)CCCN3CCC)C(=O)NC1=S,0.9,4.2,99.1*,2.8
C1=CC(Cc2cncs2)c2ccccc21 (stereo not drawn),-0.8,0.9,-13.4,4.4
O=C1NC(=S)N(C2CC2)C(=O)/C1=C/c1ccc2c(c1)CCN2CCCCl,-8.6,-1.4,97.9*,6.1
CN1C2CCC1CC(OC(c1ccccc1)c1ccc(Cl)cc1)C2 (stereo not drawn),-20.5,-24.8,x,x
Cc1ccc(-c2nc(CS(=O)CC(=O)N3CCC4(CC3)OCCO4)c(C)o2)cc1 (stereo not drawn),1.4,10.0,99.2*,-2.1
O=C(Cc1ccccc1)Oc1cccc(-n2cnnn2)c1,3.8,2.7,97.9*,12.0
O=C(O)CCn1cc(C=C2C(=O)NC(=O)NC2=O)c(-c2cc3ccccc3oc2=O)n1,2.3,-5.0,97.4*,-8.4
NC(N)=N/N=C/c1ccc(N(c2ccccc2)c2ccccc2)cc1,-11.3,-17.6,93.7*,-120.3
CS(=O)(=O)c1ccc(C2=C(CNC(=O)c3ccc([N+](=O)[O-])cc3)[C@H]3CC[C@@H](C2)N3CCOc2ccccc2)cc1,-7.8,-3.2,x,x
Cc1ccc2c(c1)CNc1ccccc1O2,-3.4,6.2,88.2*,6.2
c1ccc2c(c1)Sc1ccccc1N2CC1CN2CCC1CC2 (stereo not drawn),-5.2,-0.6,98.3*,2.3
O=C(c1ccc2c(c1)N(Cc1ccccc1)CCS2)N1CCC2(CC1)OCCO2,-2.7,-4.7,84.7*,-9.5
COC(=O)C1=C(c2ccc(OC(F)(F)F)cc2)C[C@@H]2CC[C@H]1N2C(=O)NCCOc1ccccc1Cl,-9.6,5.9,-0.3,33.6*
Cc1ccc(S(=O)(=O)N2Cc3cc(-c4cccc(F)c4)ccc3-n3nncc3C2)cc1,-4.2,-3.3,x,x
c1ccc(Nc2ccc(Nc3ccccc3)cc2)cc1,-7.1,2.1,98.4*,-6.2
Cc1ccc(CNCCc2ccccc2F)cc1,-8.8,-10.0,-4.3,-2.0
O=C(O)Cn1cc(C=C2C(=O)NC(=O)NC2=O)c2ccccc21,-0.3,-2.6,49.0,15.6
